# Values joined by “and” are separate entries in the source; they are usually repeats but may differ in a detail not shown here. Equal values may be shown once. Screen size: about 5,500 compounds; about 2,000 (36%) were called active. About 18% were inconclusive and are not listed. Rule as the data show it: active = normalized growth mostly below about 0.91 (no sharp cut-off); inconclusive = no clear call, values can overlap the other calls; inactive = mostly above about 0.92. This is one part of the list.
# Assay: chemical genetic growth profiling, strain panel (AID 1159580);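 also: tested at 20 µM; growth read once vehicle control cultures reached saturation at 30 °C; 1 = growth at the plate median or of vehicle wells; lower values mean less growth of the strain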
# Settings: S. cerevisiae deletion strains, growth OD
compound,measurement,setting,value
Cc1c(OCC(F)(F)F)ccnc1CS(=O)c1nc2ccccc2[nH]1 (stereo not given),normalized growth,"locus YAL013W, strain DEP1, stronger effect = lower value",0.992 (inactive)
same,normalized growth,"locus YAL021C, strain ccr4, stronger effect = lower value",1.01 (inactive)
same,normalized growth,"locus YAL026C, strain drs2, stronger effect = lower value",1.02 (inactive)
same,normalized growth,"locus YAL030W, strain snc1, stronger effect = lower value",1.03 (inactive)
same,normalized growth,"locus YAL040C, strain CLN3, stronger effect = lower value",0.959 (inactive)
same,normalized growth,"locus YBL061C, strain skt5, stronger effect = lower value",1.02 (inactive)
same,normalized growth,"locus YBR009C, strain hhf1, stronger effect = lower value",1.02 (inactive)
same,normalized growth,"locus YBR021W, strain FUR4, stronger effect = lower value",0.948 (inactive)
same,normalized growth,"locus YBR023C, strain chs3, stronger effect = lower value",1.02 (inactive)
same,normalized growth,"locus YBR171W, strain sec66, stronger effect = lower value",1.02 (inactive)
same,normalized growth,"locus YBR229C, strain ROT2, stronger effect = lower value",0.982 (inactive)
same,normalized growth,"locus YBR231C, strain swc5, stronger effect = lower value",1.05 (inactive)
same,normalized growth,"locus YBR279W, strain paf1, stronger effect = lower value",1 (inactive)
same,normalized growth,"locus YCL011C, strain gbp2, stronger effect = lower value",1.01 (inactive)
same,normalized growth,"locus YCL016C, strain dcc1, stronger effect = lower value",1.01 (inactive)
same,normalized growth,"locus YCL029C, strain bik1, stronger effect = lower value",0.971 (inactive)
same,normalized growth,"locus YCL061C, strain MRC1 (second series), stronger effect = lower value",0.997 (inactive)
same,normalized growth,"locus YCL061C, strain MRC1, stronger effect = lower value",1.02 (inactive)
same,normalized growth,"locus YCL069W, strain vba3, stronger effect = lower value",1 (inactive)
same,normalized growth,"locus YCR088W, strain abp1, stronger effect = lower value",1.01 (inactive)
same,normalized growth,"locus YDL005C, strain med2, stronger effect = lower value",1.02 (inactive)
same,normalized growth,"locus YDL035C, strain GPR1, stronger effect = lower value",0.997 (inactive)
same,normalized growth,"locus YDL040C, strain nat1, stronger effect = lower value",1.03 (inactive)
same,normalized growth,"locus YDL074C, strain BRE1, stronger effect = lower value",0.937 (inactive)
same,normalized growth,"locus YDL101C, strain DUN1, stronger effect = lower value",0.959 (inactive)
same,normalized growth,"locus YDL134C, strain PPH21, stronger effect = lower value",0.997 (inactive)
same,normalized growth,"locus YDL185W, strain tfp1, stronger effect = lower value",0.98 (inactive)
same,normalized growth,"locus YDL192W, strain arf1, stronger effect = lower value",0.977 (inactive)
same,normalized growth,"locus YDR001C, strain nth1, stronger effect = lower value",1.01 (inactive)
same,normalized growth,"locus YDR069C, strain doa4, stronger effect = lower value",1.01 (inactive)
same,normalized growth,"locus YDR101C, strain arx1, stronger effect = lower value",0.985 (inactive)
same,normalized growth,"locus YDR137W, strain rgp1, stronger effect = lower value",1.01 (inactive)
same,normalized growth,"locus YDR150W, strain NUM1, stronger effect = lower value",0.996 (inactive)
same,normalized growth,"locus YDR159W, strain sac3, stronger effect = lower value",1.02 (inactive)
same,normalized growth,"locus YDR162C, strain NBP2, stronger effect = lower value",0.976 (inactive)
same,normalized growth,"locus YDR195W, strain ref2",1.02 (inactive)
same,normalized growth,"locus YDR297W, strain sur2, stronger effect = lower value",1.02 (inactive)
same,normalized growth,"locus YDR318W, strain mcm21, stronger effect = lower value",0.959 (inactive)
same,normalized growth,"locus YDR334W, strain swr1, stronger effect = lower value",1.01 (inactive)
same,normalized growth,"locus YDR335W, strain msn5, stronger effect = lower value",1.01 (inactive)
same,normalized growth,"locus YDR363W, strain ESC2, stronger effect = lower value",0.933 (inactive)
same,normalized growth,"locus YDR388W, stronger effect = lower value",0.987 (inactive)
same,normalized growth,"locus YDR392W, strain spt3, stronger effect = lower value",1.03 (inactive)
same,normalized growth,"locus YDR502C, strain sam2, stronger effect = lower value",0.94 (inactive)
same,normalized growth,"locus YEL003W, strain gim4, stronger effect = lower value",1.03 (inactive)
same,normalized growth,"locus YEL037C, strain rad23, stronger effect = lower value",1.01 (inactive)
same,normalized growth,"locus YEL061C, strain CIN8 (second series), stronger effect = lower value",1.03 (inactive)
same,normalized growth,"locus YEL061C, strain CIN8, stronger effect = lower value",0.999 (inactive)
same,normalized growth,"locus YER002W, strain NOP16, stronger effect = lower value",1.02 (inactive)
same,normalized growth,"locus YER015W, strain faa2, stronger effect = lower value",1.02 (inactive)
same,normalized growth,"locus YER016W, strain bim1, stronger effect = lower value",1.03 (inactive)
same,normalized growth,"locus YER110C, stronger effect = lower value",0.969 (inactive)
same,normalized growth,"locus YER111C, strain swi4, stronger effect = lower value",1.01 (inactive)
same,normalized growth,"locus YER155C, strain BEM2 (second series), stronger effect = lower value",1.01 (inactive)
same,normalized growth,"locus YER155C, strain BEM2, stronger effect = lower value",0.988 (inactive)
same,normalized growth,"locus YER167W, strain BCK2, stronger effect = lower value",0.987 (inactive)
same,normalized growth,"locus YFR010W, strain ubp6, stronger effect = lower value",1.02 (inactive)
same,normalized growth,"locus YGL078C, strain dbp3, stronger effect = lower value",0.898 (active)
same,normalized growth,"locus YGL086W, strain mad1, stronger effect = lower value",0.987 (inactive)
same,normalized growth,"locus YGL167C, strain pmr1, stronger effect = lower value",1.03 (inactive)
same,normalized growth,"locus YGL173C, strain kem1, stronger effect = lower value",1.04 (inactive)
same,normalized growth,"locus YGL227W, strain vid30, stronger effect = lower value",1.02 (inactive)
same,normalized growth,"locus YGL240W, strain doc1, stronger effect = lower value",1.02 (inactive)
same,normalized growth,"locus YGL248W, strain PDE1, stronger effect = lower value",0.988 (inactive)
same,normalized growth,"locus YGL253W, strain hxk2, stronger effect = lower value",1.01 (inactive)
same,normalized growth,"locus YGR078C, strain PAC10, stronger effect = lower value",0.945 (inactive)
same,normalized growth,"locus YGR135W, strain pre9, stronger effect = lower value",0.944 (inactive)
same,normalized growth,"locus YGR229C, strain SMI1, stronger effect = lower value",0.951 (inactive)
same,normalized growth,"locus YGR252W, strain gcn5, stronger effect = lower value",0.943 (inactive)
same,normalized growth,"locus YHR013C, strain ard1, stronger effect = lower value",0.999 (inactive)
same,normalized growth,"locus YHR027C, strain rpn1, stronger effect = lower value",1.01 (inactive)
same,normalized growth,"locus YHR030C, strain SLT2, stronger effect = lower value",0.996 (inactive) and 0.482 (active)
same,normalized growth,"locus YHR079C, strain IRE1 (second series), stronger effect = lower value",0.976 (inactive)
same,normalized growth,"locus YHR079C, strain IRE1, stronger effect = lower value",0.632 (active)
same,normalized growth,"locus YHR094C, strain hxt1, stronger effect = lower value",0.994 (inactive)
same,normalized growth,"locus YHR129C, strain ARP1, stronger effect = lower value",0.991 (inactive)
same,normalized growth,"locus YHR142W, strain chs7, stronger effect = lower value",1.02 (inactive)
same,normalized growth,"locus YHR200W, strain rpn10, stronger effect = lower value",0.963 (inactive)
same,normalized growth,"locus YIL066C, strain RNR3, stronger effect = lower value",0.975 (inactive)
same,normalized growth,"locus YIL073C, strain SPO22, stronger effect = lower value",1.04 (inactive)
same,normalized growth,"locus YIL125W, strain kgd1, stronger effect = lower value",0.952 (inactive)
same,normalized growth,"locus YIR030C, strain dcg1, stronger effect = lower value",0.995 (inactive)
same,normalized growth,"locus YJL092W, strain hpr5, stronger effect = lower value",1.01 (inactive)
same,normalized growth,"locus YJL095W, strain BCK1 (second series), stronger effect = lower value",1.02 (inactive)
same,normalized growth,"locus YJL095W, strain BCK1, stronger effect = lower value",0.937 (inactive) and 0.468 (active)
same,normalized growth,"locus YJL115W, strain asf1, stronger effect = lower value",1.03 (inactive)
same,normalized growth,"locus YJL129C, strain trk1, stronger effect = lower value",1.04 (inactive)
same,normalized growth,"locus YJL134W, strain LCB3, stronger effect = lower value",1 (inactive)
same,normalized growth,"locus YJL154C, strain vps35, stronger effect = lower value",1.01 (inactive)
same,normalized growth,"locus YJL164C, strain tpk1, stronger effect = lower value",1.02 (inactive)
same,normalized growth,"locus YJL166W, strain qcr8, stronger effect = lower value",1.03 (inactive)
same,normalized growth,"locus YJL168C, strain set2, stronger effect = lower value",0.982 (inactive)
same,normalized growth,"locus YJL187C, strain SWE1 (second series), stronger effect = lower value",0.951 (inactive)
same,normalized growth,"locus YJR043C, strain POL32, stronger effect = lower value",0.979 (inactive)
same,normalized growth,"locus YJR066W, strain TOR1, stronger effect = lower value",0.767 (active)

# — PubChem BioAssay AID1159580 (chemical genetic matrix, 2015)
